Data as given in PubChem BioAssay AID1159580 (chemical genetic matrix, 2015).
“And” between values parts separate entries of the source, which are not always exact repeats. Equal entries are not always repeated. Out of some 5,500 compounds screened, about 2,000 (36%) were called active. Roughly 18% stayed inconclusive and do not appear here. Cut-off read from the data, not from the text of the source: active = normalized growth mostly below about 0.91 (no sharp cut-off); inconclusive = no clear call, values can overlap the other calls; inactive = mostly above about 0.92. Some of the results follow.

Assay: chemical genetic growth profiling, strain panel (AID 1159580);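 note: tested at 20 µM; growth read once vehicle control cultures reached saturation at 30 °C; 1 = growth at the plate median or of vehicle wells; lower values mean less growth of the strain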
Conditions: S. cerevisiae deletion strains, growth OD

Measured: normalized growth

NC[C@H]1O[C@H](OC2[C@@H](N)C[C@@H](N)[C@H](O[C@H]3O[C@H](CO)[C@@H](O)[C@H](N)[C@H]3O)[C@H]2O)[C@H](O)[C@@H](O)[C@@H]1O (some centres undefined)
inactive: locus YAL013W, strain DEP1, hits give low values 0.997 | locus YAL021C, strain ccr4, hits give low values 0.993 | locus YAL026C, strain drs2, hits give low values 0.998 | locus YAL030W, strain snc1, hits give low values 1 | locus YBL061C, strain skt5, hits give low values 1.01 | locus YBR009C, strain hhf1, hits give low values 1.01 | locus YBR021W, strain FUR4, hits give low values 0.97 | locus YBR023C, strain chs3, hits give low values 0.983 | locus YBR171W, strain sec66, hits give low values 0.989 | locus YBR229C, strain ROT2, hits give low values 0.988 | locus YBR231C, strain swc5, hits give low values 0.998 | locus YBR279W, strain paf1, hits give low values 1.01 | locus YCL011C, strain gbp2, hits give low values 0.999 | locus YCL016C, strain dcc1, hits give low values 0.985 | locus YCL029C, strain bik1, hits give low values 0.985 | locus YCL061C, strain MRC1, hits give low values 0.99 | locus YCL069W, strain vba3, hits give low values 0.998 | locus YCR088W, strain abp1, hits give low values 0.994 | locus YDL005C, strain med2, hits give low values 0.994 | locus YDL035C, strain GPR1, hits give low values 1.02 | locus YDL040C, strain nat1, hits give low values 1 | locus YDL074C, strain BRE1, hits give low values 0.991 | locus YDL101C, strain DUN1, hits give low values 0.986 | locus YDL134C, strain PPH21, hits give low values 1.01 | locus YDL185W, strain tfp1, hits give low values 0.997 | locus YDL192W, strain arf1, hits give low values 0.98 | locus YDR001C, strain nth1, hits give low values 0.995 | locus YDR069C, strain doa4, hits give low values 1 | locus YDR101C, strain arx1, hits give low values 0.99 | locus YDR137W, strain rgp1, hits give low values 0.997 | locus YDR150W, strain NUM1, hits give low values 1 | locus YDR159W, strain sac3, hits give low values 1 | locus YDR162C, strain NBP2, hits give low values 1 | locus YDR195W, strain ref2 0.961 | locus YDR297W, strain sur2, hits give low values 0.998 | locus YDR318W, strain mcm21, hits give low values 0.978 | locus YDR334W, strain swr1, hits give low values 0.988 | locus YDR335W, strain msn5, hits give low values 1 | locus YDR388W, hits give low values 0.993 | locus YDR392W, strain spt3, hits give low values 0.935 | locus YDR502C, strain sam2, hits give low values 1.01 | locus YEL003W, strain gim4, hits give low values 1.01 | locus YEL037C, strain rad23, hits give low values 1.01 | locus YEL061C, strain CIN8 (second series), hits give low values 0.999 | locus YEL061C, strain CIN8, hits give low values 0.997 | locus YER015W, strain faa2, hits give low values 0.978 | locus YER016W, strain bim1, hits give low values 1.01 | locus YER110C, hits give low values 0.97 | locus YER111C, strain swi4, hits give low values 0.994 | locus YER155C, strain BEM2 (second series), hits give low values 0.993 | locus YER155C, strain BEM2, hits give low values 0.993 | locus YER167W, strain BCK2, hits give low values 0.989 | locus YFR010W, strain ubp6, hits give low values 1 | locus YGL078C, strain dbp3, hits give low values 0.973 | locus YGL086W, strain mad1, hits give low values 1 | locus YGL167C, strain pmr1, hits give low values 1.01 | locus YGL173C, strain kem1, hits give low values 0.996 | locus YGL227W, strain vid30, hits give low values 0.991 | locus YGL240W, strain doc1, hits give low values 0.99 | locus YGL248W, strain PDE1, hits give low values 0.984 | locus YGL253W, strain hxk2, hits give low values 1.01 | locus YGR135W, strain pre9, hits give low values 0.943 | locus YGR252W, strain gcn5, hits give low values 0.967 | locus YHR013C, strain ard1, hits give low values 0.982 | locus YHR027C, strain rpn1, hits give low values 1 | locus YHR030C, strain SLT2, hits give low values 0.991 | locus YHR079C, strain IRE1 (second series), hits give low values 0.982 | locus YHR079C, strain IRE1, hits give low values 0.993 | locus YHR094C, strain hxt1, hits give low values 0.975 | locus YHR129C, strain ARP1, hits give low values 0.994 | locus YHR142W, strain chs7, hits give low values 0.998 | locus YHR200W, strain rpn10, hits give low values 0.993 | locus YIL066C, strain RNR3, hits give low values 0.994 | locus YIL073C, strain SPO22, hits give low values 0.954 | locus YIL125W, strain kgd1, hits give low values 0.987 | locus YIR030C, strain dcg1, hits give low values 0.99 | locus YJL092W, strain hpr5, hits give low values 1 | locus YJL095W, strain BCK1 (second series), hits give low values 0.997 | locus YJL095W, strain BCK1, hits give low values 0.99 and 1.01 | locus YJL115W, strain asf1, hits give low values 0.997 | locus YJL129C, strain trk1, hits give low values 0.991 | locus YJL134W, strain LCB3, hits give low values 0.996 | locus YJL154C, strain vps35, hits give low values 0.992 | locus YJL164C, strain tpk1, hits give low values 0.991 | locus YJL166W, strain qcr8, hits give low values 0.99 | locus YJL168C, strain set2, hits give low values 0.978 | locus YJL187C, strain SWE1 (second series), hits give low values 0.984 | locus YJL187C, strain SWE1, hits give low values 0.997 | locus YJR043C, strain POL32, hits give low values 1.03
